Source: PubChem (NMMLSC)
In the library only some 1.2% were active in any assay of this set; here they are far more common.
GSH bead fluor: compound fluoresces at 488/530 nm on GSH beads | fluorescence (KMESF) at 10 µM | 190,000 compounds, 0.25% hits | GSH beads flow cytometry, compound fluorescence 488/530 nm; stronger effect = higher value; in the data active = fluorescence above about 89;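 also: glutathione beads carrying GST-tagged Bcl family fusion proteins plus one bare bead set; values are compound well signal with DMSO vehicle wells as background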
RGS8-Gao: human RGS8-Galphao interaction regulation; P09471; multiplexed bead flow cytometry, RGS8-Galphao binding; actives lie on both sides; response (percent of control binding), % at 10 µM; 220,000 compounds, 0.34% hits; AID 1423; in the data active = response below about 60% or above about 140%; inactive = in between;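 also: Galphao activated as the GDP aluminium fluoride complex binding bead-coupled RGS8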
Target sequence (P09471 whole entry, looked up): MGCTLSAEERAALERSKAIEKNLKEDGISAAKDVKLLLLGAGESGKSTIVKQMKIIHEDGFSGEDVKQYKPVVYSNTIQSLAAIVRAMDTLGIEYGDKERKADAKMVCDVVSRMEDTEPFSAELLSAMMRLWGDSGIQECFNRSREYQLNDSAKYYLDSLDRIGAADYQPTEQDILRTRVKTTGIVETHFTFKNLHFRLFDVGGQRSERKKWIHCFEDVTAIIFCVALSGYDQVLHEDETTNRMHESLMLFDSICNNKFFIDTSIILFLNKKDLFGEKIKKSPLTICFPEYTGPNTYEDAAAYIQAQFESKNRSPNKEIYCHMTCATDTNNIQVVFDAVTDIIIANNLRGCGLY
Avidin fluor: avidin bead compound fluorescence profile | Avidin beads, compound fluorescence 488/530 nm, flow cytometry; stronger effect = higher value | fluorescence (KMESF) at 10 µM | 220,000 compounds, 0.38% hits; in the data active = fluorescence above about 47
RGS7-Gao: modulates binding of RGS7 to human Galphao; Multiplexed bead flow cytometry; actives lie on both sides; binding response (% of control), % at 10 µM; 220,000 compounds, 0.35% hits; AID 1439; in the data active = binding response below about 49% or above about 150%; inconclusive = no clear call, values can overlap the other calls; inactive = in between;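 also: fluorescent Galphao held in activated GDP-AlF4 state binding bead-coupled RGS7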
RGS4-Gao reg: human RGS4-Galphao interaction regulation; binding response (% of control), % at 10 µM; Multiplexed bead flow cytometry, RGS4-Galphao binding; actives lie on both sides; P09471; 220,000 compounds, 0.33% hits; in the data active = binding response below about 49% or above about 150%; inactive = in between;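 also: fluorescent Galphao activated with aluminum fluoride binding bead-coupled RGS4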
RGS16-Gao HTS: RGS16-Galphao interaction regulator (human); bead-based flow cytometry RGS16-Galphao binding, fluorescence; actives lie on both sides; binding response (% of control), % at 10 µM; 220,000 compounds, 0.38% hits; AID 1441;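 also: Galphao activated by GDP with aluminum fluoride before binding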
RGS-Gao: modulates binding between human RGS4 and Galphao. shares compounds with RGS16-Gao HTS. 1,600 compounds, 99% hits. RGS4–Galpha-o binding response, % at 10 µM. multiplexed bead flow cytometry, RGS–Galpha-o binding;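 also: fluorescently labeled Galpha-o bound to GDP with aluminium fluoride binding biotinylated RGS beads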
Avidin counter: interferes with biotinylated probe binding to avidin beads; shares compounds with RGS16-Gao HTS; streptavidin beads, fluorescein-biotin binding, flow cytometry; inhibition, % at 10 µM; 1,700 tested, under 10 active; AID 1783;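 active = inhibition above 50%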;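 also: median green fluorescence of gated singlet beads compared with DMSO control wells; 0% = DMSO wells and 100% = complete loss of bead fluorescence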
RGS8-Gao single: RGS8-Galphao interaction regulation, single point confirmation; shares compounds with RGS16-Gao HTS; bead-based flow cytometry RGS8-Galphao binding, fluorescence; actives lie on both sides; binding response (% of control), % at 10 µM; 1,700 compounds, 3% hits; AID 1836; in the data active = binding response below about 72% or above about 130%; inactive = in between;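 also: Galphao activated as GDP AlF4 complex before binding bead RGS8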
RGS7-Gao single: confirmation of regulators of human RGS7-Galphao interaction | 1,700 compounds, 7.8% hits | response (percent of control binding), % at 10 µM | bead-based flow cytometry RGS7-Galphao binding; actives lie on both sides | shares compounds with RGS16-Gao HTS; in the data active = response below about 75% or above about 130%; inactive = in between;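 also: fluorescent Galphao activated with GDP and aluminum fluoride binding bead-coupled RGS7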
RGS16-Gao conf: RGS16-Galphao interaction regulation, single point confirmation. AID 1838. bead-based flow cytometry, RGS16-Galphao binding; actives lie on both sides. shares compounds with RGS16-Gao HTS. 1,700 compounds, 4% hits. response (% of control binding), % at 10 µM; in the data active = response below about 74% or above about 130%; inactive = in between;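 also: Galphao activated as the GDP aluminium fluoride complex binding bead-coupled RGS16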
RGS4-Gao confirm: confirmation of regulators of human RGS4-Galphao interaction. shares compounds with RGS16-Gao HTS. RGS4-Galphao binding, multiplexed bead flow cytometry; actives lie on both sides. binding response (% of control), % at 10 µM. 1,700 compounds, 4% hits. AID 1840; in the data active = binding response below about 74% or above about 130%; inactive = in between
RGS19-Gao single: RGS19-Galphao interaction regulation, single point confirmation | bead-based flow cytometry RGS19-Galphao binding; actives lie on both sides | response (percent of control binding), % at 10 µM | 1,700 compounds, 5% hits | shares compounds with RGS16-Gao HTS; in the data active = response below about 50% or above about 160%; inactive = in between;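 also: 100% = no compound control and 0% = blank background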
Target sequence (P09471 whole entry, looked up): as above
Target sequence (P49795 whole entry, looked up): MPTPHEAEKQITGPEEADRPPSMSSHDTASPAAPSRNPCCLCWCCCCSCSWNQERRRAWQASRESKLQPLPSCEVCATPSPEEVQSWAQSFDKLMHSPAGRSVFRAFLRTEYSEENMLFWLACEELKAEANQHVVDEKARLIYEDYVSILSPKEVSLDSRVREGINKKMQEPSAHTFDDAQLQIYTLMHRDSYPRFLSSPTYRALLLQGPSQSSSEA
The depositor's hits bear a star; i = inactive; ? = inconclusive; nt = no result given; [ ] = dose if it differs, or a comment. Unless noted, no rule for the calls is given here.

SMILES | GSH bead fluor | RGS8-Gao | Avidin fluor | RGS7-Gao | RGS4-Gao reg | RGS16-Gao HTS | RGS-Gao | Avidin counter | RGS8-Gao single | RGS7-Gao single | RGS16-Gao conf | RGS4-Gao confirm | RGS19-Gao single
N#Cc1ccc(/C=N/N=C(N)N)cc1 | 35 | 115 | 112* | 179*[activator] | 220*[activator] | 244*[activator] | nt | 2 | 103 | 101 | 96 | 101 | 63
O=C(Cn1c(C(F)(F)F)nc2ccccc21)Nc1ccccc1N1CCOCC1 | 35 | 54* | 8 | 45* | 48* | 42 | nt | 0 | 99 | 102 | 100 | 103 | 103
O=C(Nc1ccc(Cl)cc1)/C(=C/c1ccc([N+](=O)[O-])cc1)c1nc2ccccc2s1 | 16 | 96 | 10 | 105 | 99 | 99 | nt | nt | nt | nt | nt | nt | nt
Cc1ccsc1C1C2=C(CCCC2=O)Nc2ncnn21 (configuration not stated) | 25 | 102 | 14 | 99 | 99 | 102 | nt | nt | nt | nt | nt | nt | nt
Oc1cc(-n2cccn2)c(O)cc1-n1cccn1 | nt | 98 | 4 | ? | 100 | 95 | nt | nt | nt | nt | nt | nt | nt
CC(/C=N/NC(=O)c1cc(-c2cccnc2)nc2c1c(C)nn2-c1ccccc1)=C\c1ccccc1 | 12 | 104 | 18 | 100 | 97 | 110 | nt | nt | nt | nt | nt | nt | nt
COc1ccc(-c2ocnc2C(=O)Nc2ccccc2N2CCCCC2)cc1 | 16 | 99 | 221* | 230*[activator] | 128 | 113 | 128* | nt | nt | nt | nt | nt | nt
O=S(=O)(c1ccc(F)cc1)N1CCN(c2ncnc3c2cnn3-c2ccccc2)CC1 | 14 | 142*[activator] | 13 | 122 | 129 | 301 | 129* | 0 | 96 | 89 | 95 | 95 | 107
NC(N)=N/N=C/c1ccc(Br)cc1 | 14 | 104 | 11 | 101 | 99 | 100 | nt | nt | nt | nt | nt | nt | nt
CCOC(=O)N1CCN(Cc2nc(N)nc(Nc3ccc(C)cc3C)n2)CC1 | 13 | 105.3 | 15 | 107.1 | 103.2 | 108.7 | nt | nt | nt | nt | nt | nt | nt
CC(=O)N1CCc2cc(S(=O)(=O)NC(Cc3ccccc3)C(=O)Nc3cc(C)ccn3)ccc21 (configuration not stated) | 34 | 153.4*[activator] | 5 | 117.7 | 129.4 | 940.5 | 129.4* | i | 100.4 | 100.8 | 101.7 | 102.4 | 104.8
COc1ccc(S(=O)(=O)N2CCN(CCC(=O)Nc3ccccc3F)CC2)cc1 | 34 | nt | nt | nt | nt | nt | nt | 2 | 99 | 95 | 97 | 98 | 106
O=c1c2ccccc2nc(CSc2ncnc3nc[nH]c23)n1-c1cccc(C(F)(F)F)c1 | 11 | 98 | 9 | 96 | 98 | 99 | nt | nt | nt | nt | nt | nt | nt
CC12CCC(C1)C(C)(C)C2OC(=O)c1ccccc1C(=O)O (configuration not stated) | nt | 128 | 5 | ? | 155*[activator] | 145 | nt | -1 | 93 | 90 | 92 | 92 | 107
CCOC(=O)c1c(NC(=O)C2CCCO2)sc(C(N)=O)c1C (configuration not stated) | 4 | 133 | 15 | 113 | 111 | 295*[activator] | 111* | -1 | 100 | 88 | 100 | 93 | 93
CCN(CC)c1nc2cc(C)ccc2cc1/C=C(\C#N)C(N)=O | 12 | 99 | 11 | ? | 99 | 103 | nt | nt | nt | nt | nt | nt | nt
CC(C)OC(=O)C1C(=O)CC(C)(O)C(C(=O)OC(C)C)C1c1ccccc1 (configuration not stated) | 15 | 5.7* | -1 | 1.8* | 2.3* | -3.2* | nt | -2 | 101 | 101 | 102 | 101 | 103
CSc1nc2cc(C)nn2c(-c2ccccc2Cl)c1C#N | nt | 101 | 7 | ? | 98 | 98 | nt | nt | nt | nt | nt | nt | nt
S=C(NCCN1CCOCC1)NC1CCCC1 | 15 | 100.6 | 12 | ? | 102.5 | 103.2 | nt | nt | nt | nt | nt | nt | nt
COc1ccc(-c2cc(C(=O)OCC(=O)N(C)C3CCS(=O)(=O)C3)c3ccccc3n2)cc1OC (configuration not stated) | 12 | 100 | 5 | 99 | 99 | 102 | nt | nt | nt | nt | nt | nt | nt
Cc1cc2c(cc1C)-c1nnc(-c3ccc4ccccc4n3)n1C(C)(C)C2 | 10 | 95 | 18 | 94 | 93 | 95 | nt | nt | nt | nt | nt | nt | nt
N#Cc1c(-c2ccccc2)nc(N2CCCCCC2)[nH]c1=O | 52 | 82 | 3 | 88 | 86 | 15* | 86* | 0 | 101 | 104 | 104 | 103 | 95
O=C(Nc1nnc(C2CC2)s1)c1cccnc1Oc1ccc(Cl)cc1 | nt | 100 | 11 | ? | 101 | 99 | nt | nt | nt | nt | nt | nt | nt
COc1ccccc1-n1cnnc1SCC(=O)c1ccc[nH]1 | 29 | 10.0* | -4 | -11* | -30* | -34* | nt | 0 | 96 | 96 | 97 | 99 | 85
CCOC(=O)c1ccc(NCn2c(=O)oc3ccccc32)cc1 | 22 | 88 | 10 | 92 | 97 | -14* | 97* | -2 | 100 | 99 | 97 | 102 | 102
CNC(=O)C1CC(=O)N(CCCc2ccccc2)C(=Nc2ccccc2)S1 (configuration not stated) | 47 | 87 | 3 | 92 | 94 | 22* | 94* | 1 | 102 | 101 | 104 | 99 | 120
S=c1[nH]nc(-c2ccc(Cl)cc2)n1/N=C/C=C/c1ccco1 | nt | 96 | 7 | ? | 99 | 97 | nt | nt | nt | nt | nt | nt | nt
CCN=C1SC(CC(=O)NCC)C(=O)N1CC (configuration not stated) | 43 | 118 | 74* | 213*[activator] | 259*[activator] | 519 | nt | -1 | 99 | 104 | 103 | 100 | 106
O=C(CN1C(=O)CC(c2ccccc2)=Nc2ccccc21)NCc1ccco1 | 29 | 4.7* | -2 | 1.6* | 3.2* | -0.5* | nt | -2 | 102 | 102 | 102 | 102 | 94
